Measurements: PubChem BioAssay (Tox21)
Where “and” joins values, the source holds several entries; their conditions need not be identical. Equal values may be shown once. Inconclusive results are not listed. The source holds several records for some structures; these can differ, active in one and inactive in another. Calls of active or inactive are those of the source. Unless noted, calls follow the shape of the dose curve; as a rule, active = well fitted curve in the direction sought with a large enough effect in the repeat runs; inconclusive = weak or mixed curves; inactive = no such curve, though single readings can be large; an effect the other way counts as inactive or inconclusive.

How the values were obtained:
[1] = Caspase-3/7 induction in HepG2 cells by small molecules, qHTS assay (AID 1346978); also: nearly all actives have a fitted effect of over 15% in size
Outline: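 Wild-type HepG2 cells, 2,000/well, settled 5 hr at 37 C and 5% CO2, then compound-treated for 17 hr; caspase-3/7 activity read by luminescent Caspase-Glo 3/7 after 30 min at room temperature.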

[2] = Caspase-3/7 induction in CHO-K1 cells by small molecules, qHTS assay (AID 1346980); also: nearly all actives have a fitted effect of over 15% in size
Outline: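 Wild-type CHO-K1 cells exposed to compounds for 17hr at 37 C, 5% CO2. Caspase-3/7 activity then measured by Caspase-Glo 3/7 luminescence after 30min at room temperature.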

[3] = Caspase-3/7 induction in HepG2 cells by small molecules, qHTS cell viability counter screen (AID 1346981); also: nearly all actives have a fitted effect of over 30% in size; also: potency is read from the fitted curve at half-maximal effect; as to activity change, negative = cytotoxicity: series mostly up to about 92 µM
Outline: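 Wild-type HepG2 cells (2,000/well) were allowed to settle for 5 hr at 37 C, 5% CO2, then dosed with compounds in DMSO by pin transfer. After 16 hr at 37 C, CellTiter-Fluor was added and fluorescence read 1 hr later.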

[4] = biological target: Nuclear receptor subfamily 1 group I member 2 (Homo sapiens) (UniProt O75469); assay: Human pregnane X receptor (PXR) small molecule agonists, qHTS assay (AID 1346982); also: nearly all actives have a fitted effect of over 35% in size; also: potency is read from the fitted curve at half-maximal effect
Outline: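 PXR-Luc HepG2 cells (CYP3A4 promoter-driven luciferase) were seeded in medium with 5% charcoal-stripped FBS, left 5 hr at 37 C, then exposed to compounds in DMSO for 24 hr. Luminescence was read after ONE-Glo addition.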

[5] = biological target: Acetylcholinesterase (Homo sapiens) (UniProt P22303); assay: Acetylcholinesterase (AChE) small molecule antagonists: colormetric cell-based qHTS assay (AID 1347395; calls by dose curve; also: nearly all actives have a fitted effect of over 30% in size)
Outline: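 Homogeneous whole-cell format. SH-SY5Y cells seeded overnight, dosed with compound (30 min, 37 C, 5% CO2), then given DTNB/acetylthiocholine cocktail for 90 min at 37 C; colorimetric signal.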

[6] = biological target: Acetylcholinesterase (Homo sapiens) (UniProt P22303); assay: Acetylcholinesterase (AChE) small molecule antagonists: enzyme-based qHTS assay (AID 1347397; calls by dose curve; also: nearly all actives have a fitted effect of over 55% in size; also: potency is read from the fitted curve at half-maximal effect); settings: Potency: AChE enzyme activity inhibition; outcome: AChE enzyme activity inhibition
Outline: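 Enzyme inhibition was scored from DTNB-detected thiocholine formed by recombinant human AChE acting on acetylthiocholine. The 30 min compound preincubation and 10 min substrate reaction were both run at room temperature, with DMSO as vehicle control.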

[7] = biological target: Acetylcholinesterase (Homo sapiens) (UniProt P22303); assay: Acetylcholinesterase (AChE) small molecule antagonists: fluorescence cell-based qHTS assay (AID 1347398; calls by dose curve; also: nearly all actives have a fitted effect of over 50% in size; also: potency is read from the fitted curve at half-maximal effect); settings: Potency: AChE activity; outcome: AChE activity
Outline: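 Endogenous acetylcholinesterase of SH-SY5Y neuroblastoma cells is measured in situ. After overnight attachment and 30 min compound exposure, cells receive acetylthiocholine and Thiolite Green; fluorescence is read after 40 min at room temperature.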

[8] = biological target: Acetylcholinesterase (Homo sapiens) (UniProt P22303); assay: Acetylcholinesterase (AChE) small molecule antagonists: enzyme-based qHTS assay with human liver microsomes (AID 1347399; calls by dose curve; also: nearly all actives have a fitted effect of over 60% in size); settings: Potency: qHTS inhibition; outcome: qHTS inhibition
Outline: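 Recombinant human AChE (50 mU/mL in the enzyme mix) and human liver microsomes (0.25 mg/mL final) were preincubated with compound and NADPH (0.25 mg/mL final) for 30 min at 37 C. Acetylthiocholine/DTNB was then added; thiocholine was read colorimetrically after 10 min at room temperature.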

[9] = biological target: Voltage-gated inwardly rectifying potassium channel KCNH2 (Homo sapiens) (UniProt Q12809); assay: Human Ether-a-go-go-Related Gene (hERG) channel small molecule antagonists: fluorescence cell-based qHTS assay (AID 1671200); also: nearly all actives have a fitted effect of over 50% in size; also: potency is read from the fitted curve at half-maximal effect;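 as to activity change, negative = inhibition: hERG-expressing U2OS cells given a thallium stimulus after FluxOR II dye loading; series mostly up to about 77 µM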
Outline: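 Thallium served as the potassium surrogate; its influx into dye-loaded U2OS cells carrying the channel was measured by fluorescence over 2 min.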

[10] = biological target: Cytochrome P450 3A4 (Homo sapiens) (UniProt P08684); assay: Cytochrome P450 Family 3 Subfamily A Member 4 (CYP3A4) small molecule antagonists: luciferase reporter qHTS assay (AID 1671201); also: nearly all actives have a fitted effect of over 50% in size; also: potency is read from the fitted curve at half-maximal effect; as to activity change, negative = inhibition: series mostly up to about 120 µM
Outline: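 Relative luminescence units after 20 min with luciferin detection reagent served as read-out. Beforehand, CYP3A4 turned over a proluciferin substrate for 1 h at room temperature with NADPH regeneration, following 10 min compound preincubation.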

[11] = Caspase-3/7 induction in CHO-K1 cells by small molecules, qHTS cell viability counter screen (AID 1346979); also: nearly all actives have a fitted effect of over 35% in size; also: potency is read from the fitted curve at half-maximal effect
Outline: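 Viability readout by fluorescence (CellTiter-Fluor) on wild-type CHO-K1 cells exposed for 16hr at 37C and 5% CO2 to compounds delivered in DMSO; reagent incubated 1hr before reading.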

[12] = biological target: Nuclear receptor subfamily 1 group I member 2 (Rattus norvegicus) (UniProt Q9R1A7); assay: Rat pregnane X receptor (rPXR) activation by small molecules, qHTS assay (AID 1346983); settings: rPXR luciferase reporter cells, One-Glo luminescence, 24 h; stronger effect = higher value; also: nearly all actives have a fitted effect of over 20% in size
Outline: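 Cell-based rPXR activation assay: rPXR cells, 2,000 per well, rested 5hr at 37 C, then exposed to compounds in DMSO for 24 hr at 37 C. Luciferase activity read by One-Glo luminescence after 30 min at room temperature.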

[13] = biological target: Cytochrome P450 2D6 (Homo sapiens) (UniProt P10635); assay: Cytochrome P450 Family 2 Subfamily D Member 6 (CYP2D6) small molecule antagonists: luciferase reporter qHTS assay (AID 1671196); also: nearly all actives have a fitted effect of over 50% in size; also: potency is read from the fitted curve at half-maximal effect; as to activity change, negative = inhibition: series mostly up to about 120 µM
Outline: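 CYP2D6 enzyme–substrate mix was held with compound for 10 min at room temperature, then NADPH regeneration solution was added and the reaction ran 1 h at room temperature. Luciferin product was detected by luminescence after 20 min with detection reagent.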

[14] = biological target: Cytochrome P450 2C19 (Homo sapiens) (UniProt P33261); assay: Cytochrome P450 Family 2 Subfamily C Member 19 (CYP2C19) small molecule antagonists: luciferase reporter qHTS assay (AID 1671197); also: nearly all actives have a fitted effect of over 65% in size; also: potency is read from the fitted curve at half-maximal effect; as to activity change, negative = inhibition: series mostly up to about 120 µM
Outline: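 P450-Glo CYP2C19 screening system; proluciferin substrate; DMSO compound stocks; 10 min RT preincubation; NADPH regeneration, 1 h at 37C; luciferin detection reagent, 20 min RT; luminescence as RLU.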

[15] = biological target: Cytochrome P450 2C9 (Homo sapiens) (UniProt P11712); assay: Cytochrome P450 Family 2 Subfamily C Member 9 (CYP2C9) small molecule antagonists: luciferase reporter qHTS assay (AID 1671198); also: nearly all actives have a fitted effect of over 50% in size; also: potency is read from the fitted curve at half-maximal effect; as to activity change, negative = inhibition: series mostly up to about 120 µM
Outline: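 P450-Glo proluciferin substrate with CYP2C9 enzyme; 10 min RT preincubation, then NADPH regeneration 1 h at 37C; luciferin detection reagent 20 min RT, luminescence in relative luminescence units.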

[16] = biological target: Cytochrome P450 1A2 (Homo sapiens) (UniProt P05177); assay: Cytochrome P450 Family 1 Subfamily A Member 2 (CYP1A2) small molecule antagonists: luciferase reporter qHTS assay (AID 1671199); also: nearly all actives have a fitted effect of over 50% in size; also: potency is read from the fitted curve at half-maximal effect; as to activity change, negative = inhibition: series mostly up to about 120 µM
Outline: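 Human CYP1A2 activity measured with a P450-Glo proluciferin substrate; compounds in DMSO preincubated 10 min at room temperature with enzyme-substrate mix, then NADPH regeneration system added for 1 h. Luciferin detection reagent, 20 min, luminescence read.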

[17] = biological target: Nuclear receptor subfamily 1 group I member 2 (Homo sapiens) (UniProt O75469); assay: CYP3A4 induction through human pregnane X receptor (PXR) by small molecules, qHTS assay (AID 1346984); also: nearly all actives have a fitted effect of over 40% in size
Outline: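 DPX-2 cells (HepG2 co-transfected with PXR and CYP3A4 promoter-luciferase) treated with compounds 24 h at 37C; luciferin-IPA CYP3A4 substrate 3uM final added for 3 h, then One-Glo; luminescence read. qHTS format.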

[18] = biological target: Nuclear receptor subfamily 1 group I member 2 (Homo sapiens) (UniProt O75469); assay: Human pregnane X receptor (PXR) activation by small molecules, qHTS assay (AID 1346985); also: nearly all actives have a fitted effect of over 40% in size
Outline: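 DPX-2 cells (HepG2 co-transfected with a PXR response element and a CYP3A4-promoter luciferase construct) were seeded at 2,000 per well, rested 5 hr at 37C, then exposed to DMSO-dissolved compounds for 24 hr. Activation was read as luciferase luminescence.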
% is scaled to controls: 0 for no effect and ±100 for the full control effect.

Cytochrome P450 2C9 (Homo sapiens), sequence (P11712 whole entry, looked up): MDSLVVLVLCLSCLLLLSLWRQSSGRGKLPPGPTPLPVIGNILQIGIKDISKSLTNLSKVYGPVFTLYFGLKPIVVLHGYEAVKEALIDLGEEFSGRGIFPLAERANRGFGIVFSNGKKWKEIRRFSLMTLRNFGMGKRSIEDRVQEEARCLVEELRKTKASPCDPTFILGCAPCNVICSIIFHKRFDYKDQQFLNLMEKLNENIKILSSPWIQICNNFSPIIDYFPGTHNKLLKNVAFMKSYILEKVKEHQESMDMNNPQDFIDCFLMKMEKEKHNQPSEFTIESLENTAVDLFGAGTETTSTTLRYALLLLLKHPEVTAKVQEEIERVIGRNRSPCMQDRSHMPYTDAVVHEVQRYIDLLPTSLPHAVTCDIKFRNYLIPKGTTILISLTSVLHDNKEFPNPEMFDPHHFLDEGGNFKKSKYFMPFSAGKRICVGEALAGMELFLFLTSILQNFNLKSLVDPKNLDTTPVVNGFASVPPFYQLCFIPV
Cytochrome P450 1A2 (Homo sapiens), sequence (P05177 whole entry, looked up): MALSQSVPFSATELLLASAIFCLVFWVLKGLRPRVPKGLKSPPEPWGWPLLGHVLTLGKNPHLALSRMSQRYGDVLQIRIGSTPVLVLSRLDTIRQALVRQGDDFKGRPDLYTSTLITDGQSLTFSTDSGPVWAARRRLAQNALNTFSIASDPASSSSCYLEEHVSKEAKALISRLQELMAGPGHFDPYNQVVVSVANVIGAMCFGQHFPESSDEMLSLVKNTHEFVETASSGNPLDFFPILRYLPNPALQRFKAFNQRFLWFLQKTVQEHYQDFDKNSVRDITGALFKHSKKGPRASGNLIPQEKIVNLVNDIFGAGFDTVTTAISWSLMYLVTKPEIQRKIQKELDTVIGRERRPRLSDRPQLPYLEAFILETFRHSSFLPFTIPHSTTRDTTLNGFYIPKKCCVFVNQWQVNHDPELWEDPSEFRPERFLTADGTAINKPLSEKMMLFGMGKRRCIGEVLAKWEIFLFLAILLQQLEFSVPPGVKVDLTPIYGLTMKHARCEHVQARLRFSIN
Nuclear receptor subfamily 1 group I member 2 (Rattus norvegicus), sequence (Q9R1A7 whole entry, looked up): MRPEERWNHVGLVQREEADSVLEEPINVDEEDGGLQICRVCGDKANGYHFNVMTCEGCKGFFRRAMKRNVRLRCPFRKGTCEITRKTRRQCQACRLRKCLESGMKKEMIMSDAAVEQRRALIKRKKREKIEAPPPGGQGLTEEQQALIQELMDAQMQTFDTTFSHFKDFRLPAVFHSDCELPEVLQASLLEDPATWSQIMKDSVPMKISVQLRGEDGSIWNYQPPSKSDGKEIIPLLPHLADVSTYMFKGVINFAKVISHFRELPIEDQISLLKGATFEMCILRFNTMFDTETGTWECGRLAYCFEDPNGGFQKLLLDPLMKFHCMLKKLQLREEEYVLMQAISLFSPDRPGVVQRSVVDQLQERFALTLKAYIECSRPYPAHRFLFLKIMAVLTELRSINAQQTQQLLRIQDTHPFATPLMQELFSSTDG
Cytochrome P450 3A4 (Homo sapiens), sequence (P08684 whole entry, looked up): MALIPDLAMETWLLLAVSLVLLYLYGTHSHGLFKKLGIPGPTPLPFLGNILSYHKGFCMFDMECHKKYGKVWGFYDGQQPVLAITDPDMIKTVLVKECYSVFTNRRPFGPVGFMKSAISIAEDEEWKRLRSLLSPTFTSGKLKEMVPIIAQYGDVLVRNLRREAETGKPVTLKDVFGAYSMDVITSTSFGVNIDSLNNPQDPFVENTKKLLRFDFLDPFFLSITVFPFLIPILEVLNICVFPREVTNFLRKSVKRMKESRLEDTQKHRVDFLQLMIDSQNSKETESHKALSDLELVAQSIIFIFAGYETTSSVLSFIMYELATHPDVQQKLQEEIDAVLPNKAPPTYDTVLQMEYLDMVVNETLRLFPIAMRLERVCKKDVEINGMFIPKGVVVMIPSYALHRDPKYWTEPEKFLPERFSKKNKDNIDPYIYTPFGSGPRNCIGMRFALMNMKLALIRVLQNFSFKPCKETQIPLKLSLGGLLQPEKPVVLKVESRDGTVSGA
Cytochrome P450 2D6 (Homo sapiens), sequence (P10635 whole entry, looked up): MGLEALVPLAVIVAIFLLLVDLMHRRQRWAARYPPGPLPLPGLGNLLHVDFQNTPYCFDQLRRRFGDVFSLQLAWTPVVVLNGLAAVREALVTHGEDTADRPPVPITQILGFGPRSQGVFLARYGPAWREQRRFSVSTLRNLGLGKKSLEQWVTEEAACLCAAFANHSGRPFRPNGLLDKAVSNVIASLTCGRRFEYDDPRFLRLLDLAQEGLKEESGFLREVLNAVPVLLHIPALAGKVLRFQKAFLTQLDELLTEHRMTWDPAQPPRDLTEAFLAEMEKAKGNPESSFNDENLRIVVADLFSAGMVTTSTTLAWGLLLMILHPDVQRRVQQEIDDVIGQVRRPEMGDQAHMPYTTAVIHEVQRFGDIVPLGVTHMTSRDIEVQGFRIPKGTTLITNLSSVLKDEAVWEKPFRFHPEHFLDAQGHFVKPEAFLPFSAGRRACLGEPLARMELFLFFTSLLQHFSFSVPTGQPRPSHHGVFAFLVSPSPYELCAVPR
Acetylcholinesterase (Homo sapiens), sequence (P22303 whole entry, looked up): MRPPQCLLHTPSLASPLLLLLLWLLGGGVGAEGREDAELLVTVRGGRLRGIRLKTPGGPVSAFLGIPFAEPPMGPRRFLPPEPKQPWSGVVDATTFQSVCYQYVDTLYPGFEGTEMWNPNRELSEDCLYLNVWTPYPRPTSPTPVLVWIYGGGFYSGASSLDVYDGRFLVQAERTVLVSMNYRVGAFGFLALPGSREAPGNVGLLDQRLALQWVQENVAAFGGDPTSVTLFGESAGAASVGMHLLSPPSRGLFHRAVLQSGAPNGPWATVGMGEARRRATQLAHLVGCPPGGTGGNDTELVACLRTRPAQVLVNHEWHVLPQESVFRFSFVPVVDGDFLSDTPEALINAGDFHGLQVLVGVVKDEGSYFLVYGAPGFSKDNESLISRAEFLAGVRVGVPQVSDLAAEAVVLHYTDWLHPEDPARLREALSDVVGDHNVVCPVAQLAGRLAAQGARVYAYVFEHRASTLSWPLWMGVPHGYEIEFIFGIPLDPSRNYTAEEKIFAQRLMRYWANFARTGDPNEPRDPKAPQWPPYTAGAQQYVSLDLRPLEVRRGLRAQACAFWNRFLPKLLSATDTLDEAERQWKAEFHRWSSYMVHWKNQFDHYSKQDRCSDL
Cytochrome P450 2C19 (Homo sapiens), sequence (P33261 whole entry, looked up): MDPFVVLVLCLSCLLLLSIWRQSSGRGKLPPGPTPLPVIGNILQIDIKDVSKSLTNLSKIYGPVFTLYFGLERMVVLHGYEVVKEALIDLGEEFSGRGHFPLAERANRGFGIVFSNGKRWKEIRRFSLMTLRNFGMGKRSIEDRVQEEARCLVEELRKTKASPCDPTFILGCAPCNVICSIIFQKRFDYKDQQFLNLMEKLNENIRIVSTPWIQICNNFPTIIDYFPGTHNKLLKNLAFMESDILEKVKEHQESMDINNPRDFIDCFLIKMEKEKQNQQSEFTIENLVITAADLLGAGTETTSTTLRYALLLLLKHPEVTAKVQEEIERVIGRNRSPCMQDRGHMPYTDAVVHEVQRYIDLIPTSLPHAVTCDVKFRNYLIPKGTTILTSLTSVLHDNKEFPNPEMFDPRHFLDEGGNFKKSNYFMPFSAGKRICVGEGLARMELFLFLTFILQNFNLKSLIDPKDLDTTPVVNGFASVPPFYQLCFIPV
Nuclear receptor subfamily 1 group I member 2 (Homo sapiens), sequence (O75469 whole entry, looked up): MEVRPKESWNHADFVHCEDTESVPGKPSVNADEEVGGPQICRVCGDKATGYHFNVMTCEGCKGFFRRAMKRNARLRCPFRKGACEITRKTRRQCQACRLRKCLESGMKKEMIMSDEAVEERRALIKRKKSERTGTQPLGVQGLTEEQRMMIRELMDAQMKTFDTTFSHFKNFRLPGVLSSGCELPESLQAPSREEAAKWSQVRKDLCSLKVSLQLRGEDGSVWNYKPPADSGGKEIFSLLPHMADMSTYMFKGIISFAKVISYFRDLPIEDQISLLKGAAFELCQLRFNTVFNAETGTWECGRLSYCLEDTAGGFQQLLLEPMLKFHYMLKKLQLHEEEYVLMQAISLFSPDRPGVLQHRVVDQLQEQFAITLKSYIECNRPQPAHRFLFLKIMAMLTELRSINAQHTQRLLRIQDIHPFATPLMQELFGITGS

C=C(Cl)Cl
active: Potency [4] 58 µM
inactive: Potency [1] | Potency [2] | Potency [3] | Potency [5] | Potency [6] | Potency [7] | Potency [8] | Potency [9] | Potency [10]

CCCCCCCCCCCC[N+](C)(C)CCOc1ccccc1
inactive: Potency [2] | max activation [12] -6.32% | Potency [5] | Potency [8] | Potency [10]
active: Potency [11] 43.3 µM | Potency [3] 61.1 µM | Potency [6] 63.3 µM | Potency [7] 35.6 µM | Potency [13] 3.56 µM and 4.36 µM | Potency [14] 56.4 µM | Potency [15] 63.3 µM | Potency [9] 776 nM and 1.34 µM
79.7 µM (active) and inactive: Potency [16]

COc1ccc2c(c1OC)C(=O)O[C@H]2[C@@H]1c2cc3c(cc2CCN1C)OCO3
inactive: Potency [1] | Potency [2] | Potency [6] | Potency [7] | Potency [8] | Potency [16]
active: Potency [11] 11.9 µM | Potency [3] 11.9 µM | Potency [14] 3.89 µM | Potency [15] 5.49 µM

CN(C)N
inactive: Potency [11] | Potency [2] | Potency [3] | Potency [4] | Potency [5] | Potency [6] | Potency [7] | Potency [8] | Potency [13] | Potency [15] | Potency [9] | Potency [10]
active: Potency [16] 35.6 µM

CCCCCCCCCCCCN=C(N)N
active: Potency [16] 2.2 µM
inactive: activity change, negative = cytotoxicity [11] -4.73% [at 3.27 µM] | caspase-3/7 activation [2] -1.72% [at 3.27 µM] | activity change, negative = cytotoxicity [3] -9.99% [at 3.27 µM] | activation [4] 13.3% [at 3.27 µM] | activity, negative = inhibition [5] -5.91% [at 4.07 µM] | activity change, negative = inhibition [7] -10.7% [at 3.98 µM] | activity change, negative = inhibition [8] 1.01% [at 4.07 µM] | activity change, negative = inhibition [15] -14.6% [at 4.07 µM] | activity change, negative = inhibition [9] -4.13% [at 2.72 µM] | activity change, negative = inhibition [10] 2.59% [at 4.07 µM]

O=C(O)C(O)C(O)C(=O)O (stereo not drawn)
inactive: Potency [1] | Potency [11] | Potency [2] | Potency [3] | Potency [5] | Potency [6] | Potency [7] | Potency [9]

c1ccc2sc(SNC3CCCCC3)nc2c1
inactive: Potency [11] | Potency [2] | Potency [3] | max activation [12] 11.8% | outcome [17] | Potency [18] | Potency [5] | Potency [6] | Potency [7] | Potency [8] | Potency [9] | Potency [10]
active: Potency [4] 60.4 µM and 48.6 µM | Potency [13] 19.8 µM and 35.6 µM | Potency [14] 31.4 µM and 22.4 µM | Potency [15] 31.4 µM and 17.8 µM | Potency [16] 55.8 µM and 35.6 µM

CCCCNC(=O)OCC#CI
active: Potency [11] 30.5 µM and 27.3 µM | Potency [3] 48.3 µM and 61.1 µM | Potency [15] 5 µM and 5.03 µM | Potency [16] 3.54 µM and 5.64 µM | Potency [10] 3.54 µM and 5.64 µM
inactive: Potency [2] | Potency [4] | Potency [5] | Potency [7] | Potency [8] | Potency [9]

CC(C)(C)OOC(C)(C)CCC(C)(C)OOC(C)(C)C
inactive: Potency [11] | Potency [2] | Potency [3] | Potency [4] | Potency [5] | Potency [6] | Potency [7] | Potency [8] | Potency [13] | Potency [14] | Potency [9] | Potency [10]

CCC(C)(C)O
inactive: Potency [1] | Potency [11] | Potency [2] | Potency [3] | Potency [4] | Potency [5] | Potency [7] | Potency [8] | Potency [14] | Potency [15] | Potency [9] | Potency [10]

CCCCCCCCP(=O)(O)O
inactive: Potency [11] | Potency [2] | Potency [3] | Potency [5] | Potency [6] | Potency [7] | Potency [8] | Potency [13] | Potency [14] | Potency [15] | Potency [9] | Potency [10]

Nc1ccccc1C(=O)OCCc1ccccc1
active: Potency [4] 48.8 µM and 30.6 µM | Potency [14] 5.66 µM and 8.94 µM | Potency [15] 31.8 µM and 35.6 µM
inactive: Potency [1] | Potency [11] | Potency [2] | Potency [3] | Potency [5] | Potency [6] | Potency [7] | Potency [8] | Potency [9]

O=C(O)C(Cl)(Cl)Br
inactive: Potency [1] | Potency [11] | Potency [2] | Potency [3] | Potency [4] | Potency [5] | Potency [6] | Potency [7] | Potency [8] | Potency [14] | Potency [15] | Potency [16] | Potency [9] | Potency [10]

C[CH2][Hg][S]c1ccccc1C(=O)O
active: Potency [11] 1.72 µM and 1.88 µM | Potency [3] 12.2 µM and 13.3 µM
inactive: Potency [2] | max activation [12] -14.1% | Potency [9]

COc1cc(CC(C)N)c(OC)cc1Br (stereo not drawn)
active: Potency [13] 26 µM | Potency [16] 5.2 µM
inactive: Potency [1] | Potency [11] | Potency [2] | Potency [3] | Potency [5] | Potency [7] | Potency [8] | Potency [14] | Potency [15] | Potency [9]
